Assay results: PubChem BioAssay (NCATS)
Entries with a potency or affinity are not part of this list. Values without a mark were called inactive. No rule for the calls is given here.

settings: Ebola virus entry assay, green fluorescence channel
Also: 0% is about no effect.

SMILES | efficacy
CCCCCCCCCCCCCCCC(=O)OC(C)C | 10.3%
Cc1ccc(C(=O)C(C)CN2CCCCC2)cc1 (centres undefined) | -18.5%
COc1ccc(O)cc1 | 18.3%
Cc1c(Nc2ncccc2C(=O)O)cccc1C(F)(F)F | -17.3%
CCCNC(C)C(=O)Nc1c(C)csc1C(=O)OC (centres undefined) | 13%
C/C(=N\O)[C@@H](C)NCC(C)(C)CN[C@H](C)/C(C)=N/O | -29.3%
NC(=O)NC1N=C([O][Al])NC1=O (centres undefined) | 12.9%
CCN1CCN(C(=O)N[C@@H](C(=O)N[C@@H]2C(=O)N3[C@@H]2SC(C)(C)[C@H]3C(=O)O)c2ccccc2)C(=O)C1=O | -32.7%
c1ccc2sc(SSc3nc4ccccc4s3)nc2c1 | -14.3%
NCc1ccc(S(N)(=O)=O)cc1 | -17.9%
[N-]=[N+]=CC(=O)OC[C@H](N)C(=O)O | 10.3%
CC(N)CCCC(C)(C)O (centres undefined) | -22.7%
NS(=O)(=O)c1cc2c(cc1Cl)NC(C(Cl)Cl)NS2(=O)=O (centres undefined) | -21%
CCNC(=O)/C=C/c1cccc(Br)c1 | -12%
COc1ccc2c(c1OC)C(=O)O[C@H]2[C@@H]1c2cc3c(cc2CCN1C)OCO3 | 26.4%
NCC(=O)CCC(=O)O | -14.6%
O=C(O)/C=C\C(=O)O | 12.7%
Nc1ccc([N+](=O)[O-])c(C(F)(F)F)c1 | -37.2%
Nc1cc(C(Cl)=C(Cl)Cl)c(S(N)(=O)=O)cc1S(N)(=O)=O | -15.2%
